The text below walks through data of PubChem BioAssay (Tox21).

Test [1] is described as follows: cAMP Responsive Elements (CRE) small molecule antagonists, cell-based qHTS assay: qHTS cell viability counter screen (AID 2060913). Further: nearly all actives have a fitted effect of over 40% in size. In a few lines:
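Cytotoxicity counter screen multiplexed with the CRE-bla antagonist read: HEK293T cells in DMEM with dialyzed FBS and 25 mM HEPES were treated 3 hrs under 0.25 uM final NKH477, then viability measured by CellTiter-Glo luminescence.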
(In general: qHTS replaces the single test concentration by a dilution series.)

A short description of test [2]: cAMP Responsive Elements (CRE) small molecule agonists, cell-based qHTS assay: qHTS cell viability counter screen (AID 2060914). Further: nearly all actives have a fitted effect of over 50% in size. A digest of the protocol:
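Luminescence read-out (CellTiter-Glo, 30 min RT) of ATP-based viability in CRE-bla HEK 293T cells, run in the same wells as the β-lactamase reporter assay after 3 h compound treatment at 37 °C.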

Structures are written as SMILES. Records with an inconclusive call do not appear. Values without a mark were called inactive. Active and inactive are the calls of the source. The call rests on the fitted dose curve; in most records, active means well fitted cell-killing curve with a large enough effect in the repeat runs; inconclusive means weak or mixed curves, or effect the other way; inactive means flat fitted curve, though single readings scatter.
On the % scale 0 is the no-effect control and ±100 the full control effect.

On to `Cc1cc(S(=O)(=O)O)ccc1N=Nc1c(O)ccc2ccccc12`, for which the Potency result in test [1] and in test [2] was “inactive” throughout.
Take `CC(=O)CC(=O)OC(C)(C)C`: the Potency entry in test [1] and in test [2] was “inactive” in each case.
As for `Cc1cn([C@H]2C[C@H](F)[C@@H](CO)O2)c(=O)[nH]c1=O`, the Potency result in test [1] and in test [2] was “inactive” throughout.
As for `CCOC(=O)COC(=O)c1ccccc1C(=O)OCC`, the Potency result in test [1] and in test [2] was “inactive” in each case.
In the case of `CCN1CCCC1CNC(=O)c1cc(S(N)(=O)=O)ccc1OC` (centres undefined), the Potency entry in test [1] and in test [2] was “inactive” throughout.
On to `CC1CCCNC1` (centres undefined), for which the Potency result in test [1] and in test [2] was “inactive” in each case.
Take `C=O`: the Potency result in test [1] and in test [2] was “inactive” each time.
Regarding `C[N+](C)(C)CCOC(=O)CCC(=O)OCC[N+](C)(C)C`, the Potency entry in test [1] and in test [2] was “inactive” throughout.
With `CC(C)c1cccc(C(C)C)c1NC(=O)NS(=O)(=O)c1cc(C(C)(C)O)co1`, the Potency entry in test [1] and in test [2] was “inactive” in each case.
Turning to `O=C(O)CCCCCC(=O)O`, the Potency result in test [1] and in test [2] was “inactive” each time.
Consider `CCOC(=O)CN1CCCC1=O`, for which the Potency result in test [1] and in test [2] was “inactive” each time.
Take `COc1ccc(C2C(=O)c3ccccc3C2=O)cc1`: the Potency entry in test [1] and in test [2] was “inactive” each time.
Consider `CSc1ccc(Oc2ccc(S(N)(=O)=O)cc2CN(C)C)cc1C`, for which the Potency entry in test [1] and in test [2] was “inactive” each time.
For `COC(=O)CC(=O)OC`, the Potency entry in test [1] and in test [2] was “inactive” each time.
As to `C[N+]12CCC(CC1)C(OC(=O)C(O)(c1ccccc1)c1ccccc1)C2` (centres undefined), the Potency entry in test [1] and in test [2] was “inactive” each time.
Turning to `CCN(CC)CC1CCCCN1CC(=O)N1c2ccccc2C(=O)Nc2cccnc21` (centres undefined), the Potency entry in test [1] and in test [2] was “inactive” each time.
Regarding `COc1ccc(/C=N/NC(=O)c2ccncc2)cc1OC`, the Potency result in test [1] and in test [2] was “inactive” throughout.
With `CCCCCCCCCCCCS(=O)(=O)Cl`, the viability change, negative = cytotoxic in test [1] was 11.7% [at 18.9 µM]. In test [2], the activity change, negative = cytotoxicity is 8.81% [at 18.9 µM].
In the case of `O=C(O)CNC(=O)c1ccccc1I`, the Potency result in test [1] and in test [2] was “inactive” in each case.
With `IC(I)I`, the Potency entry in test [1] and in test [2] was “inactive” throughout.
`Nc1c2c(nc3ccccc13)CCCC2`: the Potency result in test [1] and in test [2] was “inactive” throughout.
As for `CCNc1nc(N)nc(Cl)n1`, the Potency result in test [1] and in test [2] was “inactive” in each case.
With `COc1ccccc1OCC(O)COC(N)=O` (centres undefined), the Potency result in test [1] and in test [2] was “inactive” in each case.
As to `CC(=O)CCCCn1c(=O)c2c(ncn2C)n(C)c1=O`, the Potency result in test [1] and in test [2] was “inactive” in each case.
For the compound `CO/N=C(/C(=O)N[C@@H]1C(=O)N2C(C(=O)OCOC(=O)C(C)(C)C)=C(C)CS[C@H]12)c1csc(N)n1`, the Potency result in test [1] and in test [2] was “inactive” each time.
As to `O=S(=O)(O)c1ccc2cc(O)c(S(=O)(=O)O)cc2c1`, the Potency result in test [1] and in test [2] was “inactive” each time.
Take `Nc1nc(=O)n([C@@H]2O[C@H](CO)[C@@H](O)[C@@H]2F)cc1I`: the Potency result in test [1] and in test [2] was “inactive” in each case.
`O=C(O)c1ccccc1OP(=O)(O)O`: the Potency result in test [1] and in test [2] was “inactive” each time.
Turning to `O=C1CN(/N=C/c2ccc([N+](=O)[O-])o2)C(=O)N1`, the Potency result in test [1] and in test [2] was “inactive” each time.
Regarding `Cc1cc(S(=O)(=O)O)c(N)cc1Cl`, the Potency result in test [1] and in test [2] was “inactive” throughout.
Take `O=C(O)c1ccccc1C(=O)O`: the Potency result in test [1] and in test [2] was “inactive” throughout.
Regarding `Nc1nc(=S)c2[nH]cnc2[nH]1`, the Potency result in test [1] and in test [2] was “inactive” throughout.
For `COc1ccc(O)cc1`, the Potency entry in test [1] and in test [2] was “inactive” in each case.
Consider `CC(=O)c1ccc(O)cc1`, for which the Potency result in test [1] and in test [2] was “inactive” throughout.
With `Cc1cc(C)cc(O)c1`, the Potency result in test [1] and in test [2] was “inactive” in each case.
As for `CCC1C(=O)OCC1Cc1cncn1C` (centres undefined), the Potency entry in test [1] and in test [2] was “inactive” each time.
Regarding `COCCCOc1cc(C[C@@H](C[C@H](N)[C@@H](O)C[C@H](C(=O)NCC(C)(C)C(N)=O)C(C)C)C(C)C)ccc1OC`, the Potency entry in test [1] and in test [2] was “inactive” in each case.
As to `COC(OC)OC`, the Potency result in test [1] and in test [2] was “inactive” in each case.
In the case of `COc1ccnc(CS(=O)c2nc3ccc(OC(F)F)cc3[nH]2)c1OC` (centres undefined), the Potency result in test [1] and in test [2] was “inactive” throughout.
Turning to `Cc1cc(C)c(C(=O)O)c(C)c1`, the Potency result in test [1] and in test [2] was “inactive” each time.
As for `Cc1occc1S`, the Potency result in test [1] and in test [2] was “inactive” each time.
Take `CCCCCCCCCCCCCCCCCCN(C)C`: the Potency result in test [1] and in test [2] was “inactive” throughout.
Consider `O=c1oc2cc(O)ccc2c2oc3cc(O)ccc3c12`, for which the Potency result in test [1] and in test [2] was “inactive” each time.
On to `COC1=CC(=O)C[C@@H](C)[C@]12Oc1c(Cl)c(OC)cc(OC)c1C2=O`, for which the Potency result in test [1] and in test [2] was “inactive” throughout.
Take `O=C1OC[C@H](Cc2cccc(O)c2)[C@H]1Cc1cccc(O)c1`: the Potency result in test [1] and in test [2] was “inactive” in each case.
As for `CO/N=C(\C(=O)O)c1csc(NC(=O)CCl)n1`, the Potency result in test [1] and in test [2] was “inactive” in each case.
Regarding `COCN(COC)c1nc(N(COC)COC)nc(N(COC)COC)n1`, the Potency result in test [1] and in test [2] was “inactive” in each case.
As to `O=C(O)C1=NN(c2ccc(S(=O)(=O)O)cc2)C(=O)C1`, the Potency result in test [1] and in test [2] was “inactive” in each case.
In the case of `CC1(C)S[C@@H]2[C@H](NC(=O)[C@H](N)c3ccccc3)C(=O)N2[C@H]1C(=O)O`, the Potency result in test [1] and in test [2] was “inactive” each time.
As for `Cc1ccc(Cl)c(OCC(O)CNC(C)(C)C)c1` (centres undefined), the Potency result in test [1] and in test [2] was “inactive” each time.
For `CCCCCC[C@@H](CCC)C(=O)O`, the Potency result in test [1] and in test [2] was “inactive” in each case.
For `C[C@H]1C[C@@H]2[C@H]([C@@H](O)C[C@@]3(C)[C@H]2CC[C@]3(O)C(=O)CO)[C@@]2(C)C=CC(=O)C=C12`, the Potency result in test [1] and in test [2] was “inactive” each time.
Regarding `O=C(O)c1cc(O)c(O)c(O)c1`, the Potency entry in test [1] and in test [2] was “inactive” each time.
As for `CCC1Nc2cc(Cl)c(S(N)(=O)=O)cc2S(=O)(=O)N1` (centres undefined), the Potency entry in test [1] and in test [2] was “inactive” in each case.
As for `Nc1ccc(O)cc1`, the Potency result in test [1] and in test [2] was “inactive” each time.
Turning to `CCCCCCc1ccc(-c2ccc(C#N)cc2)cc1`, the Potency result in test [1] and in test [2] was “inactive” each time.
For the compound `CCC1=C[C@@H]2CN(C1)Cc1c([nH]c3ccccc13)[C@@](C(=O)OC)(c1cc3c(cc1OC)N(C)[C@H]1[C@@](O)(C(=O)OC)[C@H](OC(C)=O)[C@]4(CC)C=CCN5CC[C@]31[C@@H]54)C2`, the Potency result in test [1] and in test [2] was “inactive” each time.
